Data taken from PubChem BioAssay (NCI).
Values joined by “and” are separate entries in the source; they are usually repeats but may differ in a detail not shown here. Identical values can stand only once. The panel holds about 83,000 compounds, 20% with a hit somewhere; the sample as a whole holds those more often.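 Compound tested at a single concentration for 48 hours in 96-well plates; a percent growth value below 10 was scored as active.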 Active and inactive are the calls of the source.

How the values were obtained:
Assay in all cases: NCI-60 one-dose screen, 48 h (100 = growth as untreated, 0 = no growth, -100 = all killed)
Conditions in all cases: 10 µM unless noted
SK-MEL-2 melanoma = system: SK-MEL-2 melanoma
EKVX NSCLC = system: EKVX NSCLC
SN12C renal = system: SN12C renal
UO-31 renal = system: UO-31 renal
TK-10 renal = system: TK-10 renal
ACHN renal = system: ACHN renal
CAKI-1 renal = system: CAKI-1 renal
A498 renal = system: A498 renal
CCRF-CEM leukemia = system: CCRF-CEM leukemia
MOLT-4 leukemia = system: MOLT-4 leukemia
SR leukemia = system: SR leukemia
RPMI-8226 leukemia = system: RPMI-8226 leukemia
OVCAR-8 ovarian = system: OVCAR-8 ovarian
OVCAR-5 ovarian = system: OVCAR-5 ovarian
OVCAR-4 ovarian = system: OVCAR-4 ovarian
SK-OV-3 ovarian = system: SK-OV-3 ovarian
IGROV1 ovarian = system: IGROV1 ovarian
OVCAR-3 ovarian = system: OVCAR-3 ovarian
HS 578T breast = system: HS 578T breast
NCI/ADR-RES ovarian = system: NCI/ADR-RES ovarian

Measured: growth

C[C@@H]1O[C@@H](O[C@H]2[C@@H](OC(=O)[C@]34CCC(C)(C)C[C@H]3C3=CC[C@@H]5[C@@]6(C)C[C@H](O)[C@H](O[C@@H]7O[C@H](CO)[C@@H](O)[C@H](O)[C@H]7O)[C@@](C)(CO)[C@@H]6CC[C@@]5(C)[C@]3(C)C[C@H]4O)OC[C@@H](O)[C@@H]2O)[C@H](O)[C@H](O[C@@H]2OC[C@@H](O)[C@H](O[C@@H]3OC[C@](O)(CO)[C@H]3O[C@@H]3OC[C@@H](O)[C@H](O)[C@H]3O)[C@H]2O)[C@H]1O[C@@H]1OC[C@](O)(CO)[C@H]1O
inactive: SK-MEL-2 melanoma 17.5% | EKVX NSCLC 39.7% | SN12C renal 25.5% | UO-31 renal 28.6% | TK-10 renal 74.2% | ACHN renal 78% | CAKI-1 renal 71.8% | CCRF-CEM leukemia 86% | MOLT-4 leukemia 86.6% | SR leukemia 67.5% | RPMI-8226 leukemia 64% | OVCAR-8 ovarian 98.8% | OVCAR-5 ovarian 78.1% | OVCAR-4 ovarian 42.5% | SK-OV-3 ovarian 93.9% | IGROV1 ovarian 86.4% | OVCAR-3 ovarian 89.6% | HS 578T breast 97.9% | NCI/ADR-RES ovarian 80.5%
active: A498 renal 5.96%

CCOC(=O)C1=C(C)N=C2SC=C(c3ccc(F)cc3)N2[C@H]1c1cn(-c2ccccc2)nc1-c1ccc(Cl)cc1
inactive: SK-MEL-2 melanoma 97.4% | EKVX NSCLC 88.4% | SN12C renal 98.6% | UO-31 renal 85.1% | TK-10 renal 93.6% | ACHN renal 101% | CAKI-1 renal 84.1% | A498 renal 89.7% | CCRF-CEM leukemia 95.5% | MOLT-4 leukemia 78.3% | SR leukemia 88% | RPMI-8226 leukemia 88.4% | OVCAR-8 ovarian 92% | OVCAR-5 ovarian 91.9% | OVCAR-4 ovarian 102% | SK-OV-3 ovarian 87.8% | IGROV1 ovarian 96.7% | OVCAR-3 ovarian 114% | HS 578T breast 101% | NCI/ADR-RES ovarian 105%

O/N=C(/c1ccccc1)c1ccc2c3c(cccc13)CC2
inactive: SK-MEL-2 melanoma 96.2% and 92.7% | EKVX NSCLC 79.5% | SN12C renal 93.1% and 85.7% | UO-31 renal 73.4% and 81.3% | TK-10 renal 113% and 89.7% | ACHN renal 101% and 94.5% | CAKI-1 renal 71.5% and 72.5% | A498 renal 78.3% and 89.2% | CCRF-CEM leukemia 75.3% and 82.8% | MOLT-4 leukemia 74.7% and 72.9% | SR leukemia 67% and 66.6% | RPMI-8226 leukemia 75.2% and 70.4% | OVCAR-8 ovarian 87.7% | OVCAR-5 ovarian 97.7% and 95.4% | OVCAR-4 ovarian 83.9% and 77.1% | SK-OV-3 ovarian 99.3% and 97.4% | IGROV1 ovarian 97.8% and 98% | OVCAR-3 ovarian 99.4% and 93.3% | HS 578T breast 94.4% and 90.2% | NCI/ADR-RES ovarian 92.8% and 88.6%

Cn1cc(-c2csc(-c3c[nH]c4ccc(F)cc34)n2)c2cnccc21
inactive: A498 renal 74.8% | OVCAR-4 ovarian 10.9% | SK-OV-3 ovarian 103% | NCI/ADR-RES ovarian 11.5%
active: SK-MEL-2 melanoma -66.4% | EKVX NSCLC -28.4% | SN12C renal -48.5% | UO-31 renal -75.3% | TK-10 renal -28% | ACHN renal -54% | CAKI-1 renal -57.8% | CCRF-CEM leukemia -32.3% | MOLT-4 leukemia -34.7% | SR leukemia -36% | RPMI-8226 leukemia -35.5% | OVCAR-8 ovarian -1.04% | OVCAR-5 ovarian -12.5% | IGROV1 ovarian -37.1% | OVCAR-3 ovarian -73.2% | HS 578T breast -38.1%

O=C1/C(=C/c2ccccc2)CN(C(=O)C(Cl)Cl)C/C1=C\c1ccccc1
inactive: SK-MEL-2 melanoma 38.4% | EKVX NSCLC 12.2% | TK-10 renal 59.5% | OVCAR-8 ovarian 10.7% | OVCAR-5 ovarian 31.7% | OVCAR-4 ovarian 29.7% | SK-OV-3 ovarian 90.2% | NCI/ADR-RES ovarian 13.5%
active: SN12C renal -40.7% | UO-31 renal -52.8% | ACHN renal -74.6% | CAKI-1 renal 4.64% | A498 renal 4.17% | CCRF-CEM leukemia 8.2% | MOLT-4 leukemia 4.99% | SR leukemia -4.98% | RPMI-8226 leukemia -25.6% | IGROV1 ovarian -25.1% | OVCAR-3 ovarian -52.7% | HS 578T breast 4.17%

O=C(Nc1ncc(Cc2cccc(C(F)(F)F)c2)s1)c1ccc(-n2cnnn2)cc1
inactive: SK-MEL-2 melanoma 89.4% | EKVX NSCLC 40.2% | SN12C renal 79.9% | UO-31 renal 48.3% | TK-10 renal 50.4% | ACHN renal 32% | CAKI-1 renal 30.1% | A498 renal 54.7% | CCRF-CEM leukemia 55.3% | MOLT-4 leukemia 39.4% | SR leukemia 61.2% | RPMI-8226 leukemia 51.5% | OVCAR-8 ovarian 58.5% | OVCAR-5 ovarian 74.2% | OVCAR-4 ovarian 33.6% | SK-OV-3 ovarian 86.4% | IGROV1 ovarian 74.6% | OVCAR-3 ovarian 72.1% | HS 578T breast 79.3% | NCI/ADR-RES ovarian 35.9%
